Results: PubChem BioAssay (NCI)
About 83,000 compounds went through this panel and 20% of them were active in at least one assay; those are over-represented in the sample as a whole.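 Activity criterion: percent growth below 10, measured after cells in 96-well plates were exposed to a single compound concentration for 48 hours.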 A number with no mark means an inactive call. Activity calls are given as the source filed them.

Legend:
Assay in all cases: NCI-60 one-dose screen, 48 h (100 = growth as untreated, 0 = no growth, -100 = all killed)
[1] = system: SR leukemia; conditions: 10 µM unless noted
[2] = system: RPMI-8226 leukemia; conditions: 10 µM unless noted
[3] = system: OVCAR-8 ovarian; conditions: 10 µM unless noted
[4] = system: OVCAR-4 ovarian; conditions: 10 µM unless noted
[5] = system: SK-OV-3 ovarian; conditions: 10 µM unless noted
[6] = system: IGROV1 ovarian; conditions: 10 µM unless noted
[7] = system: OVCAR-3 ovarian; conditions: 10 µM unless noted
[8] = system: HS 578T breast; conditions: 10 µM
[9] = system: NCI/ADR-RES ovarian; conditions: 10 µM unless noted
[10] = system: T-47D breast; conditions: 10 µM unless noted
[11] = system: BT-549 breast; conditions: 10 µM unless noted
[12] = system: MDA-MB-435 melanoma; conditions: 10 µM unless noted
[13] = system: SW-620 colon; conditions: 10 µM unless noted
[14] = system: MCF7 breast; conditions: 10 µM unless noted
[15] = system: HCT-116 colon; conditions: 10 µM unless noted
[16] = system: HCC-2998 colon; conditions: 10 µM unless noted
[17] = system: KM12 colon; conditions: 10 µM unless noted
[18] = system: OVCAR-5 ovarian; conditions: 10 µM unless noted

Row | SMILES | growth [1] | growth [2] | growth [3] | growth [4] | growth [5] | growth [6] | growth [7] | growth [8] | growth [9] | growth [10] | growth [11] | growth [12] | growth [13] | growth [14] | growth [15] | growth [16] | growth [17] | growth [18]
1 | C=CCn1c(C)nc2cc(Nc3nc(N4CCCC4)nc4nc[nH]c34)ccc21 | -9.28% (active) | 29.9% | 74.7% | -30.4% (active) | 59% | 55.8% | -11.3% (active) | -0.0485% (active) | 94.7% | 45% | -33.6% (active) | 9.16% (active) | 40.8% | 73.5% | -40.2% (active) | 76.4% | 13.1% | –
2 | CCN(CC)CCCNc1cccc2c(C)cc(OC)nc12 | 78.3% | 92.3% | 97.9% | – | – | 89.5% | 99.9% | 96.4% | 95.9% | 98.7% | 87.4% | 115% | 102% | 84.8% | 95.1% | 90.2% | 100% | 95.5%
3 | Oc1ccc(Cl)cc1-c1cc(-c2ccccc2Cl)[nH]n1 | 41.9% | 42.3% | 71.1% | – | 76.9% | 34.2% | 21.2% | – | – | 11.1% | 76.2% | 48.1% | 74.7% | 9.57% (active) | 55.8% | 31.1% | 19.7% | 87.9%
4 | NC(=Nc1ccccc1)SCCCSC(N)=Nc1ccccc1 | 94.6% | 73.4% | 86.4% | – | 97.3% | 80.1% | – | 89% | 85.5% | 70.1% | 92.9% | 89.8% | 95.4% | 90.9% | 90.5% | 99.2% | 94.7% | 86.4%
5 | COc1cccc(NC(=O)c2c(-c3ccccc3)c(-c3ccccc3)n[nH]c2=O)c1 | 88.3% | 86.1% | 103% | – | 99.5% | 105% | – | – | – | 87.5% | 102% | 98% | 98.7% | 95.9% | – | 94.4% | 103% | 97.8%
6 | O=C(/C=C/c1cn(-c2ccccc2)nc1-c1cccc(Nc2ccnc3cc(Cl)ccc23)c1)c1ccc2c(c1)OCO2 | 8.67% (active) | 59.2% | 91.9% | – | 113% | 96.8% | 117% | 105% | – | 93.3% | 100% | 69.6% | 95.9% | 81.1% | 83.8% | 102% | 94.1% | 106%
7 | N#Cc1ccc(NC(=O)Nc2nc3ccc(OC(F)(F)F)cc3s2)cc1 | -38.4% (active) | -9.16% (active) | 8.91% (active) | – | – | – | 28.9% | -0.817% (active) | -13.8% (active) | -10.3% (active) | – | -25.6% (active) | 13.6% | 6.26% (active) | -3.77% (active) | -5.67% (active) | 10.5% | 16%
8 | C#CC[C@@H]1C[C@]2(C)[C@H]3CC[C@@H]4[C@H]5C(C(=C)C)CC[C@]5(C(=O)NCCN(CCN)CCN)CC[C@@]4(C)[C@]3(C)CC[C@H]2C(C)(C)[C@H]1OC(C)=O (stereo not given in full) | -0.547% (active) | 58.3% | 72.1% | 21.7% | 105% | 98% | 48.7% | 115% | 95.4% | – | 110% | 84.8% | 15.2% | -59.9% (active) | – | 81.1% | 60% | –
9 | O=C(O)C1[S][Sb]([CH](C(=O)O)[CH](C(=O)O)[Sb]2[S]C(C(=O)O)C(C(=O)O)[S]2)[S]C1C(=O)O (stereo not given) | 50.2% | 91.9% | 96.2% | – | 103% | 87.8% | – | 101% | 104% | 86.8% | 63.8% | 116% | 103% | 67.9% | 100% | 108% | 100% | 118%
10 | COc1cc2c(cc1C)NC(=O)/C2=C\c1c[nH]c2ccccc12 | 46.4% | 59.7% | 69.3% | 64.8% | 97.4% | -6.11% (active) | 65.9% | 75.2% | 77% | 65.8% | 94.6% | 68.8% | 101% | 59.2% | 78.5% | 109% | 24.3% | –
11 | CCOC(=O)c1c(NC(=O)c2ccccc2)sc2c(O)c(CN(CC)CC)ccc12 | 9.72% (active) | 18.2% | 2.1% (active) | – | -14.8% (active) | 22.4% | -61.6% (active) | 26.9% | – | 44.9% | 0.881% (active) | -55.4% (active) | 19.6% | 8.33% (active) | 7.59% (active) | 11.6% | 2.35% (active) | 48.6%
12 | CC(=O)c1c(O)c(C)c(O)c2c1OC1=CC(=O)/C(=C(/C)N)C(=O)C12C (stereo not given) | 69% | 68.6% | 81.8% | – | 101% | 89.1% | 103% | 91.5% | – | 74.9% | 89.3% | 103% | 99.4% | 85.4% | 63.4% | 103% | 88% | 98.5%
13 | CCCCN(CCCC)CCCN=c1nc2c(c(N)n1-c1ccccc1)c(=S)n(-c1ccccc1)c(=S)n2-c1ccccc1 | -65.2% (active) | -53.4% (active) | -36.1% (active) | -82% (active) | -86.5% (active) | -70.9% (active) | -100% (active) | -64.6% (active) | -71.1% (active) | -62.1% (active) | -90.6% (active) | -100% (active) | -100% (active) | -88.1% (active) | -25% (active) | -91.5% (active) | -100% (active) | –
14 | COc1ccc(-c2n[nH]nc2-c2cc(OC)c3c(c2)OCO3)cc1 | -30.8% (active) | 9.65% (active) | 6.23% (active) | 51.7% | -6.92% (active) | -17.4% (active) | -14.6% (active) | 15% | 0.386% (active) | 53.7% | 15.6% | -74.7% (active) | 22.6% | 15.9% | 5.38% (active) | -3.69% (active) | 2.06% (active) | –
15 | COC1=CC(c2ccc[nH]2)=N/C1=C\c1[nH]c(C)c(C(=O)CCCCCCCCC(=O)O[C@H]2CC[C@H]3C4CCc5cc(O)ccc5C4CC[C@]23C)c1C (stereo not given in full) | -14.6% (active) | 33.2% | 12.2% | 49.7% | – | 22.7% | 13.7% | 10.7% | 68.3% | 29.8% | 38.3% | 14.3% | 6.58% (active) | 24.1% | 7.77% (active) | 26.2% | 17.5% | –
16 | Cc1cc(C)c([O-])c(CN(C)CCN(C)Cc2cc(C)cc(C)c2[O-])c1.O=C([O-])c1cccc(C(=O)[O-])n1.[Ti+4] | – | -25.9% (active) | 20.9% | 22% | 34.3% | 6.22% (active) | 9.53% (active) | 0.477% (active) | 7.88% (active) | 28.4% | -0.731% (active) | 6.53% (active) | -19.7% (active) | 17.1% | 4.86% (active) | 5.25% (active) | 11% | 22.1%
17 | Cc1c(-c2ccc(-c3ccccc3F)cc2)nc2ccc(F)cc2c1C(=O)O | 23.4% | 23.3% | – | 75.1% | 65.1% | 44.6% | 55.9% | 67% | 49.6% | 59.2% | 45.5% | 34.9% | 38.9% | 28.4% | 21% | 37.7% | 35.2% | 34.8%
18 | O=C(NO)c1ccc(NCc2csc3ccccc23)cc1 | – | 35.7% | 42% | 67.8% | 81.8% | 55.6% | 66.8% | 70.5% | 6.83% (active) | 41.5% | 77.6% | 82.4% | 61.5% | 83% | 34.4% | 73.5% | 66.9% | 73.4%
19 | CN1CCN(c2ccc(N3Cc4ccccc4OC4=C3C(=O)c3c(O)ccc(O)c3C4=O)cn2)CC1 | – | -7.62% (active) | 2.15% (active) | -97.2% (active) | 26% | -59.3% (active) | -99.6% (active) | 23.5% | 5.09% (active) | -32.7% (active) | -78.8% (active) | 0.932% (active) | -61.1% (active) | -39.2% (active) | -80.9% (active) | -65.8% (active) | -53.2% (active) | -32.5% (active)
